# High-throughput results deposited in PubChem by National Center for Advancing Translational Sciences (NCATS).
# ELG1 genotoxic = inducers of genotoxicity in HEK293T ELG1-luciferase cells | HEK293T ELG1-luciferase reporter, luminescence, 16 h | Potency, µM (doses to about 46 µM), actives largely listed as activators | 330,000 tested, 1.3% active | AID 504466; also: nearly all actives have a fitted effect of over 60% in size
#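 Cells (2,000/well) expressing the ELG1-luciferase fusion are dosed by pin tool and kept 16 hr at 37 °C, 5% CO2. Signal comes from ONE-Glo luciferase reagent after 30 min at room temperature.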
# NPC1 promoter act = activators of NPC1 promoter. Potency, µM (highest dose often 9.22 µM), hits mostly activators. Huh7 NPC1 promoter luciferase reporter, 24 h. 320,000 tested, 2.4% active; also: nearly all actives have a fitted effect of over 60% in size
#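 Huh7 cells stably carrying NPC1 promoter–luciferase, plated in Opti-MEM with 10% FBS for 2 h, were exposed to compound in DMSO for 24 h at 37 °C; luciferase reagent was added for 10 min and luminescence read.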
# Rab9 promoter act = Rab9 promoter activation; AID 485297; Huh7 Rab9 promoter-luciferase reporter, luminescence, 24 h; Potency, µM (highest dose often 9.22 µM), most hits filed as activators; 320,000 tested, 2.8% active; also: nearly all actives have a fitted effect of over 60% in size
#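 Promoter activation is measured as luciferase luminescence in Huh7 cells stably transfected with a Rab9 promoter–luciferase construct, following 24 h compound exposure at 37 °C and 10 min reagent incubation at ambient temperature.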
# KinaseGlo FLuc = counter-screen: inhibitors of Kinase-Glo firefly luciferase; Q27757; Kinase-Glo luciferase, ATP luminescence, 8 min; Potency, µM (series often up to 38.3 µM), usual class: inhibitors; 200,000 tested, 0.28% active; AID 1379; also: nearly all actives have a fitted effect of over 60% in size
#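 Compound is pinned into ATP-containing buffer (10 uM ATP, imidazole pH 7.2, 7 mM MgCl2). Kinase-Glo luciferase reagent is then added. Light output is recorded following an 8-min room-temperature incubation.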
# FLuc modulator = counter-screen for miR-21 project: firefly luciferase inhibitors or activators. P08659. purified FLuc, Km substrates, luminescence inhibition. Potency, µM (series often up to 57.5 µM), hits mostly inhibitors. 360,000 tested, 6.9% active; also: nearly all actives have a fitted effect of over 55% in size
# Target sequence (P08659 whole entry, looked up): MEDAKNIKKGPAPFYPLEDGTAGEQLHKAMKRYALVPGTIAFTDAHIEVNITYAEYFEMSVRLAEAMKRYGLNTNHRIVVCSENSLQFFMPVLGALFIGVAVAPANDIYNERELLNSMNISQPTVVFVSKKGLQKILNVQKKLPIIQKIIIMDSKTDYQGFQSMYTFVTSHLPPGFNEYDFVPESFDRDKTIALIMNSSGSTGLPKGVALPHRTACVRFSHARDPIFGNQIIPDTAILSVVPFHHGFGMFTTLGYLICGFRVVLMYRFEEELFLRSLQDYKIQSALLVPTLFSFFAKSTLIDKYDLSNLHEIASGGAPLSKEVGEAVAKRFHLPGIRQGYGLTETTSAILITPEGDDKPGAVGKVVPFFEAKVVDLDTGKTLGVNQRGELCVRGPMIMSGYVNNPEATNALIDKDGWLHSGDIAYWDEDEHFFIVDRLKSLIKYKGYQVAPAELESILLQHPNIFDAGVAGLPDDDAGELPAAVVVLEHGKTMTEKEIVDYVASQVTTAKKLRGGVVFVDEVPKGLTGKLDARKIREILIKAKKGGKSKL
#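 Purified P. pyralis luciferase, 10 nM final, with Km-level 10 uM D-luciferin and 10 uM ATP in 50 mM Tris acetate pH 7.5, 10 mM Mg acetate, 0.01% Tween-20, 0.05% BSA; 6-point qHTS titration about 60 µM downward; luminescence read.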
# SMN2 splice enh = increases expression of the SMN2 splice variant. 210,000 tested, 2.8% active. HEK293 SMN2-luciferase splicing reporter, luminescence, 30-36 h. Potency, µM (top dose mostly 46.1 µM), most hits filed as activators; also: nearly all actives have a fitted effect of over 55% in size
#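 qHTS luciferase splicing reporter: luminescence rises when SMN2 exon 7 is included in transfected HEK293 cells. Compound exposure lasted 30-36 h at 37C, with 4.5 mM final sodium butyrate as control, followed by a ONE-Glo read.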
# Numbers stand for hits; . = inactive; ? = inconclusive; / = no result shown; ! = a repeat was not active; [ ] = another dose, or the depositor's remark. This is a sample that favours compounds with a hit; in the whole collection about 7.5% have one here. Calls follow the shape of the dose curve; as a rule, active = well fitted curve in the direction sought with a large enough effect; inconclusive = small, poorly fitted or top-dose-only effect, or another doubt; inactive = no such curve, though single readings can be large; an effect the other way counts as inactive or inconclusive.
SMILES,ELG1 genotoxic,NPC1 promoter act,Rab9 promoter act,KinaseGlo FLuc,FLuc modulator,SMN2 splice enh
Cc1cc(C(F)(F)F)c(C#N)c(SCC(=O)Nc2nc3ccccc3s2)n1,0.23µM,1.3µM,0.4µM,.,1.2µM,.
O=CN(/C=C1\Sc2ccccc2C1=O)Cc1ccccc1,?,.,.,.,11µM,.
COc1cccc(NC(=O)CN(C)C(=O)CNC(=O)c2sc3ccccc3c2Cl)c1,.,.,.,/,4.8µM,/
O=C(NC(=S)Nc1nc2ccc(F)cc2s1)c1ccco1,?,.,2.5µM,.,1.3µM,10µM
COc1ccc2oc(C(=O)NC3CCCCC3)c(C)c2c1,3.66µM,3.16µM,3.16µM,/,5.36µM,/
COc1cc(NC(=O)c2ccccc2Cl)ccc1NC(=O)c1ccco1,?,2.5µM,2.8µM,.,11µM,22µM
Cc1ccc2scc(N3CCCC(C)C3)c(=O)c2c1 (stereo unspecified),/,/,/,/,0.76µM,/
CC(=O)Nc1nc2ccccc2[nH]1,.,.,.,.,.,.
CN(C)c1ccc(N/C=C/C(=O)c2ccccc2)cc1,0.73µM,2.8µM,3.2µM,4µM,0.27µM,3.2µM
Cc1ccc(OCCN2C(=O)c3ccccc3C2=O)cc1,?,.,.,.,?,.
COc1cccc(Nc2nc(N)nc(-c3oc4ccccc4c3C)n2)c1,.,.,.,.,19µM,?
CCOc1ccccc1NC(=O)C(OC(=O)c1ccc(NC(=O)CC#N)cc1)c1ccccc1 (stereo unspecified),.,.,.,/,.,/
C[C@@H]1CN([C@@H](C)CO)C(=O)c2cccc(NC(=O)c3nc4ccccc4s3)c2O[C@@H]1CN(C)CC1CC1,.,/,/,/,/,/
Cc1ccc(-n2nc(-c3ccco3)cc2C(=O)O)c(C)c1,.,.,.,.,?,.
O=c1c(S(=O)(=O)c2ccccc2)cn(Cc2ccc(F)cc2)c2cc(N3CCCC3)c(F)cc12,/,/,/,/,.,/
O=C(Nc1ccccc1C(=O)NC1CC1)c1ccc([N+](=O)[O-])o1,.,.,.,/,.,/
Cc1ccnc(NC(=O)c2sc3ccccc3c2Cl)c1,0.92µM,0.1µM,0.316µM,.,0.12µM,3.16µM
c1cnc2c(-c3nccc4c3[nH]c3ccccc34)cccc2c1,/,/,/,.,/,.
CCC1(CC)NC(=O)N(CC(=O)OC(C)C(=O)Nc2cc([N+](=O)[O-])ccc2OC)C1=O (stereo unspecified),.,.,.,/,.,/
COc1cc(/C=c2\sc3n(c2=O)CCCN=3)ccc1O,?,.,.,.,?,.
O=C(COC(=O)CCCSc1nc2ccccc2[nH]1)Nc1cccc(F)c1,.,.,.,/,13µM,/
COc1ccccc1C(O)Cc1nc2ccccc2n1C (stereo unspecified),?,.,?,.,?,.
COC(=O)C1CN(C(=O)COc2ccc(Cl)cc2Cl)c2ccccc2O1 (stereo unspecified),.,.,.,/,19µM,/
COc1cc(NC(=O)N(Cc2ccco2)C2CCN(C(C)=O)CC2)cc(OC)c1OC,/,/,/,/,.,/
O=C(NC(=S)Nc1ccc(CN2CCCCC2)cc1)c1cc2ccccc2o1,.,3.2µM,.,/,.,/
SMILES,ELG1 genotoxic,NPC1 promoter act,Rab9 promoter act,KinaseGlo FLuc,FLuc modulator,SMN2 splice enh
Cc1cc(C)nc(Nc2ccc(N3CCCC3)cc2)n1,?,.,.,.,19µM,.
COc1ccc(Nc2nc3ccc(OC)cc3s2)cc1,?,?,2.2µM,.,11µM,13µM
CCOc1ccc(OCc2ccc(C(=O)Nc3ccc(Cl)cn3)o2)cc1,.,?,.,.,?,18µM
Cc1cc(C)c(S(=O)(=O)N2CCN(C(=O)CCn3nc(C)c(C)c3C)CC2)c(C)c1,.,.,.,/,.,/
Cc1cnc(C(=O)Nc2ccc(F)c(F)c2)cn1,16µM,?,2.5µM,.,?,13µM
Cc1cccc(N=CC=C2OC(C)(C)C(C)(C)O2)c1,.,.,.,.,?,.
Cc1ccc(C)c(-c2cc(C(=O)NNC(=S)NCC(C)C)c3ccccc3n2)c1,.,.,.,/,?,/
OCCNCc1ccc(OCc2ccc(Cl)cc2Cl)cc1,?,.,.,.,15µM,.
CC1(C)CN=C(N(Cc2ccccc2)C(=O)Nc2ccccc2)S1,?,?,?,.,15.1µM,.
